Only some compounds are listed: those with a hit (about 8.3% of all), similar ones and a draw of the others.
FMDV antiviral: foot and mouth disease virus antiviral activity | FMDV antiviral cell-based qHTS | Potency, µM (series often up to 57.9 µM), inactives show at the top dose activity change, negative = inhibition, hits mostly inhibitors | 410,000 tested, 1.2% active | AID 1159524; calls by dose curve; tested in HEK293T cells; further: read-out not given here; potency means the concentration at half of the fitted maximal effect; nearly all actives have a fitted effect of over 45% in size
MARV entry inh: inhibitors of Marburg virus binding or cell entry. Potency, µM (doses to about 37.8 µM), for the others: at the top dose activity change, negative = inhibition, actives largely listed as inhibitors. 300,000 tested, 1.8% active. Marburg virus pseudotyped entry inhibition, cell reporter; calls by dose curve; tested in HEK293 cells; further: potency means the concentration at half of the fitted maximal effect
FBPA Giardia inh: inhibitors of Giardia lamblia fructose-1,6-bisphosphate aldolase; Potency, µM (highest dose often 59.6 µM), for the others: top-dose activity, negative = inhibition, hits mostly inhibitors; purified Giardia FBPA; A8B2U2; 290,000 tested, 0.71% active; further: potency means the concentration at half of the fitted maximal effect; nearly all actives have a fitted effect of over 55% in size
Target sequence (A8B2U2 whole entry, looked up): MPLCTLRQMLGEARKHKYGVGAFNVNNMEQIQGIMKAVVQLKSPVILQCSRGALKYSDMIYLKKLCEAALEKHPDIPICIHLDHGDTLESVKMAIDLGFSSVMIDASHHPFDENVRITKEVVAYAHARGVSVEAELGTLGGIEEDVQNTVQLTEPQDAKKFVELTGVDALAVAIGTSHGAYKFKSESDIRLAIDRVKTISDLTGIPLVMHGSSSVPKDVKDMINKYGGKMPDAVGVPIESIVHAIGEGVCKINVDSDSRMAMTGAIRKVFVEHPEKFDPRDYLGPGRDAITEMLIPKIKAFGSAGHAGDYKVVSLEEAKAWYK
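Giardia FBPA (40 nM reagent) was preincubated 10 min at RT with compound (up to 57.5 uM final), then substrate plus GAPDH/TPI/NAD/arsenate coupling system with diaphorase/resazurin was added; resorufin fluorescence (525/598 nm) was read after 20 min.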
HCMV antiviral: human cytomegalovirus inhibition; 410,000 tested, 4.5% active; AID 1259415; activity change, negative = inhibition, % at 57.5 µM; HFF cells, HCMV-luciferase reporter, 72 h; stronger effect = lower value; in the data active means activity change below about -60%; inconclusive means no clear call, values can overlap the other calls; inactive means above about -39%
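Steps: HFFs plated, 16 h 37C; compounds added; HCMV-luciferase added to MOI 1 PFU/cell; 72 h 37C; OneGlo reagent, 5 min room temperature; luminescence read, normalized to controls.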
LASV entry inh: inhibitors of Lassa virus binding or cell entry. Lassa virus pseudotype entry inhibition, cell reporter. Potency, µM (series often up to 37.9 µM), inactives show top-dose activity change, negative = inhibition, most hits filed as inhibitors. 300,000 tested, 1.2% active. AID 540256; calls by dose curve; tested in HEK293 cells; further: potency means the concentration at half of the fitted maximal effect; nearly all actives have a fitted effect of over 50% in size
HCV inh: inhibitors of hepatitis C virus infection; Huh7.5.1 HCVcc-Cre infection, luciferase reporter, 44 h; Potency, µM (highest dose often 41.8 µM), for inactives: at the top dose activity change, negative = inhibition, hits mostly inhibitors; 340,000 tested, 3.4% active; further: potency means the concentration at half of the fitted maximal effect
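Infectious HCV cell culture screen: compound-treated cells (1,000/well, pre-plated 4 h) are infected with HCVcc-Cre at roughly 0.5 moi and grown 44 h. Infection is quantified by luciferase signal after 15 min substrate incubation at room temperature.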
* = called active by the depositor; ! = not confirmed by another sample; [ ] = another dose, or the depositor's remark. Unless noted, the call rests on the fitted dose curve; in most records, active means well fitted curve in the direction sought with a large enough effect; inconclusive means small, poorly fitted or top-dose-only effect, or another doubt; inactive means no such curve, though single readings can be large; an effect the other way counts as inactive or inconclusive. On the % scale 0 is the no-effect control and ±100 the full control effect.

`COc1ccccc1N1CCN(C2CCN(S(=O)(=O)c3ccc(C)cc3)CC2)CC1` gave FMDV antiviral -22%, MARV entry inh inconclusive, FBPA Giardia inh 4%, HCMV antiviral 0, LASV entry inh -17% and HCV inh -1%.
Cc1cccc(N2CCN(C(c3cccs3)c3nnnn3C(C)(C)C)CC2)c1C (stereo not drawn) was read as MARV entry inh 12µM*!, FBPA Giardia inh 12%, HCMV antiviral inconclusive, LASV entry inh inconclusive and HCV inh -6%.
`C=CCN1C(=O)C(CC(C)C)NC1=S` (stereo not drawn) gave FBPA Giardia inh 1%.
For O=C1OCc2ccc(NC(=O)c3ccccc3C(=O)O)cc21 the results were FMDV antiviral -16%, HCMV antiviral 11 and HCV inh 2%.
`Cc1cccc(C(=O)N2CCC(=O)N([C@H](COCc3ccccc3)Cc3ccccc3)CC2)c1` gave FMDV antiviral -7%, FBPA Giardia inh 3% and HCMV antiviral -5.
COc1ccc(-c2csc(=Nc3ccccc3)n2CCO)cc1 was read as FMDV antiviral 25µM*, MARV entry inh inconclusive, FBPA Giardia inh -2%, HCMV antiviral -62*, LASV entry inh -9% and HCV inh 13µM*!.
O=C(N/N=C/c1ccc(-c2cccc([N+](=O)[O-])c2)o1)[C@H]1C[C@@H]1c1ccccc1 was read as FMDV antiviral -22%, MARV entry inh 4%, FBPA Giardia inh -2%, HCMV antiviral inconclusive, LASV entry inh 4µM* and HCV inh inconclusive.
Screening O=C(O)c1ccccc1Nc1ccccc1C(=O)O returned FMDV antiviral 11%, MARV entry inh 8%, FBPA Giardia inh -5%, HCMV antiviral 23, LASV entry inh 2% and HCV inh 1%.
CN(C)CCCN(C(=O)c1ccc2c(c1)CCCC2)c1nc2c(F)cccc2s1 was read as FMDV antiviral -7%, MARV entry inh -18%, FBPA Giardia inh inconclusive, HCMV antiviral -35, LASV entry inh inconclusive and HCV inh 7.9µM*.
CCOc1ccc(CNC(=O)CCS(=O)(=O)c2cc3c4c(c2)CCN4C(=O)CC3)cc1OC was read as FMDV antiviral 16%, HCMV antiviral 0 and LASV entry inh 26%[46.1 µM].
Screening Cc1c(Cl)ccc2sc(N3CCN(C(=O)CCS(=O)(=O)c4ccc(F)cc4)CC3)nc12 returned FMDV antiviral 11µM*, HCMV antiviral -70* and LASV entry inh inconclusive.
For CCCCNC(=S)Nc1ccc(SC(F)F)cc1 the results were FMDV antiviral 0%, MARV entry inh inconclusive, FBPA Giardia inh -11%, HCMV antiviral 0, LASV entry inh inconclusive and HCV inh 11µM*.
`O=C(Nc1ccc(N2CCOCC2)cc1)c1cc2c(s1)CCCC2` gave FMDV antiviral -4%, MARV entry inh inconclusive, FBPA Giardia inh -10%, HCMV antiviral inconclusive, LASV entry inh -14%[46.1 µM] and HCV inh 4µM*.
For NCC1OC(n2cnc3c(=O)[nH]c(N)nc32)C(O)C1O (stereo not drawn) the results were FMDV antiviral -1% and FBPA Giardia inh 0%.
COc1ccc(C)cc1NS(=O)(=O)c1cc(Br)cc2c1N(C(C)=O)C(C)C2 (stereo not drawn) was read as FMDV antiviral 36%, MARV entry inh -6%[46.1 µM], HCMV antiviral inconclusive and LASV entry inh -1%[46.1 µM].
Screening CC(C)N(C(=O)[C@H]1C[C@H](CC(=O)NCc2cccc(C(F)(F)F)c2)C(=O)N2CCc3c([nH]c4cc(CCC(=O)N(C)C)ccc34)[C@]12C)C(C)C returned FMDV antiviral inconclusive, HCMV antiviral -19 and HCV inh -29%[8.37 µM].
Screening CCOC(=O)c1c(-c2ccccc2)csc1NC(=O)CSc1ccccc1 returned FMDV antiviral -2%, MARV entry inh inconclusive, FBPA Giardia inh 0%, HCMV antiviral -4, LASV entry inh inconclusive and HCV inh -16%.
For CCn1nnc(-c2ccccc2NC(=O)c2cc(OC)c(OC)c(OC)c2)n1 the results were MARV entry inh inconclusive, FBPA Giardia inh 4%, HCMV antiviral 11, LASV entry inh inconclusive and HCV inh inconclusive.
For CCN(CC)C(=O)CSc1n[nH]c(=O)n1CCc1ccccc1 the results were FMDV antiviral 13%, MARV entry inh 3%[46.1 µM], FBPA Giardia inh 6%, HCMV antiviral 39, LASV entry inh 3% and HCV inh 14%.
`COCCNC(=O)C1CCCN(C(=O)c2sccc2C)CC1` (stereo not drawn) gave FMDV antiviral -5% and HCMV antiviral -10.
N#Cc1cccc(NC(=O)N2CC[C@@]3(CCCN(C(=O)c4cc(C(F)(F)F)cc(C(F)(F)F)c4)C3)C2)c1 was read as FMDV antiviral -16% and FBPA Giardia inh -10%.
Screening N#Cc1c(-c2ccc(Cl)cc2)n(O)c2ccccc12 returned FMDV antiviral 0%, MARV entry inh 8.9µM*, LASV entry inh 13µM* and HCV inh inconclusive.
`CCCCC(=O)NC(c1cccc([N+](=O)[O-])c1)c1ccc2cccnc2c1O` (stereo not drawn) gave FMDV antiviral 8%, HCMV antiviral -103* and HCV inh inconclusive.
For Cc1ccccc1NS(=O)(=O)c1cc(C(=O)Nc2cccnc2)ccc1C the results were FMDV antiviral 14%, MARV entry inh inconclusive, HCMV antiviral -35, LASV entry inh -21% and HCV inh 32µM*.
CCOc1ccccc1NC(=O)COc1coc(CN2CCCc3ccccc32)cc1=O was read as FMDV antiviral inconclusive, MARV entry inh inconclusive, HCMV antiviral -5, LASV entry inh -16% and HCV inh 13µM*.
`Nc1ccc(-c2nnn(Cc3ccccc3F)n2)cc1` gave FMDV antiviral 76%, MARV entry inh 28%, FBPA Giardia inh -3%, HCMV antiviral 2, LASV entry inh -16% and HCV inh -14%.
For C=CCc1ccc(OCCCCNC2CCCC2)c(OC)c1 the results were FMDV antiviral -9%, MARV entry inh inconclusive, FBPA Giardia inh inconclusive, HCMV antiviral inconclusive, LASV entry inh inconclusive and HCV inh 10µM*.
Screening COc1ccc(C2=NCC(C)n3nc4ccccc4c32)cc1 (stereo not drawn) returned HCMV antiviral 9.
Screening Cc1cc(C)c2nc(N(CCCN(C)C)C(=O)c3ccc4c(c3)CCCC4)sc2c1 returned FMDV antiviral inconclusive, MARV entry inh inconclusive, HCMV antiviral inconclusive, LASV entry inh 11µM* and HCV inh 7.1µM*.

Assay outcomes: PubChem BioAssay, National Center for Advancing Translational Sciences (NCATS)
